Screening data (PubChem)
In the library only some 10% were active in any assay of this set; here they are far more common.
NPR1 antag: human Npr1 receptor antagonism; Potency, µM (series often up to 46.3 µM), without a hit: top-dose activity change, negative = inhibition, hits mostly inhibitors; AID 1347048; P16066; HEK293 hNpr1 GloSensor cGMP, ANP-stimulated luminescence; 76,000 tested, 1.6% active; calls by dose curve; note: % is set by controls: 0 for no effect and ±100 for the full control effect; nearly all actives have a fitted effect of over 60% in size
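HEK293 cells stably expressing human Npr1 and cGMP GloSensor pGS-40F, loaded 2 h with 2% GloSensor reagent, given compound 30 min at room temperature. Luminescence read before and 20 min after 0.1 nM hNppA.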
HEK cytotox: cytotoxic compounds in HEK 293 cells | 94,000 tested, 6.6% active | HEK 293 viability, ATP luminescence (CellTiter-Glo), 48-72 h | Potency, µM (highest dose often 115 µM), without a hit: at the highest dose activity change, negative = cytotoxicity, most hits filed as inhibitors | AID 1345083; note: % is set by controls: 0 for no effect and ±100 for the full control effect; nearly all actives have a fitted effect of over 60% in size
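HEK 293 cells seeded at 250 cells/well were exposed to compound for 48 or 72 hr at 37 degree Celsius. Viability taken as ATP content by CellTiter-Glo luminescence.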
FLuc inh: Photinus pyralis luciferase inhibition. P08659. purified P. pyralis luciferase, luminescence, biochemical. Potency, µM (top dose mostly 115 µM), usual class: inhibitors. 76,000 tested, 2.5% active. AID 1347043; note: % is set by controls: 0 for no effect and ±100 for the full control effect; nearly all actives have a fitted effect of over 65% in size
Target sequence (P08659 whole entry, looked up): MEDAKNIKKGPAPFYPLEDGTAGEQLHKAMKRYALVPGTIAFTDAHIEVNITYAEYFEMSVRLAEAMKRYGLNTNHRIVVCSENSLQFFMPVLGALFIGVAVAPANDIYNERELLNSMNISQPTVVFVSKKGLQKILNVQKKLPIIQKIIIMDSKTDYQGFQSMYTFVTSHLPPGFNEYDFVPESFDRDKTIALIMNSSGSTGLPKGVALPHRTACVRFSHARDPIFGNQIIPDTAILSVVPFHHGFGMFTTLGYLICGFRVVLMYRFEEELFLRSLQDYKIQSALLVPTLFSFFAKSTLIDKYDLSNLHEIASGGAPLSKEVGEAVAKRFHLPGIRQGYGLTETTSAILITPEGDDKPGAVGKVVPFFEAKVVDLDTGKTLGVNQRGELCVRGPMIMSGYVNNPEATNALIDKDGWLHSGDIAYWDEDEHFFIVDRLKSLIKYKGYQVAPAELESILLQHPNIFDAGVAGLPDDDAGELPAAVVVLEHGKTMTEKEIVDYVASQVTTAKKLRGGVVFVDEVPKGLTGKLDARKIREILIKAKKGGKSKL
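Inhibitors were tested against purified firefly luciferase in a biochemical, low-substrate format (both substrates at 10uM) and luminescence measured with a CCD imager.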
GPT2 inhibitor: blocks human glutamate pyruvate transaminase 2; Q8TD30; Recombinant GPT2, coupled pyruvate oxidase/HRP Amplex Red fluorescence; Potency, µM (series often up to 57.7 µM), for the others: at the highest dose activity change, negative = inhibition, actives largely listed as inhibitors; 100,000 tested, 0.25% active; AID 1671188; note: % is set by controls: 0 for no effect and ±100 for the full control effect; nearly all actives have a fitted effect of over 60% in size
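Recombinant GPT2 (10ng/uL) with 250uM a-KG and 2mM L-alanine, 30 min at room temperature, in HEPES pH 7.5 buffer. Pyruvate detected by pyruvate oxidase/HRP/Amplex Red fluorescence after 30 min in the dark; AOA (50uM) as positive control.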
NIH3T3 tox: NIH 3T3 cell cytotoxicity; NIH 3T3 viability, CellTiter-Glo ATP luminescence, 48-72 h; Potency, µM (titrated, usually from 96.7 µM), for the others: at the highest dose activity change, negative = cytotoxicity, actives largely listed as inhibitors; 94,000 tested, 4.3% active; AID 1345082; note: % is set by controls: 0 for no effect and ±100 for the full control effect; nearly all actives have a fitted effect of over 55% in size
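Cytotoxicity was measured by CellTiter-Glo ATP luminescence after 48 or 72 h compound exposure at 37 °C. Mouse NIH 3T3 fibroblasts were seeded at 400 cells/well and dosed by 23 nL pin transfer.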
NPR1 antag cnf: hNpr1 antagonism, confirmation assay; shares compounds with NPR1 antag; HEK293 hNpr1 cGMP GloSensor luminescence, ANP-stimulated; Potency, µM (series often up to 57.6 µM), for the others: at the highest dose activity change, negative = inhibition, usual class: inhibitors; 1,400 tested, 76% active; AID 1347044; calls by dose curve; note: nearly all actives have a fitted effect of over 70% in size
Npr2 selectivity: selectivity test of Npr1 antagonists against human Npr2; shares compounds with NPR1 antag; HEK293 hNpr2 GloSensor cGMP luminescence, CNP-stimulated; Potency, µM (doses to about 57.6 µM), for the others: top-dose activity change, negative = inhibition, most hits filed as inhibitors; 1,400 tested, 67% active; calls by dose curve; note: nearly all actives have a fitted effect of over 70% in size
FLuc inh counter: counter-screen for Npr1 antagonists: firefly luciferase inhibitors; shares compounds with NPR1 antag; purified FLuc enzyme, luminescence, Km substrate; Potency, µM (series often up to 57.6 µM), without a hit: at the highest dose activity change, negative = inhibition, hits mostly inhibitors; 1,400 tested, 0.7% active; AID 1347047; note: 0% is about no effect
GloSensor cGMP: control cell line activity, Npr1 antagonist counter-screen; shares compounds with NPR1 antag; HEK293 GloSensor cGMP, SNP-stimulated, luminescence; Potency, µM (titrated, usually from 57.6 µM), without a hit: top-dose activity change, negative = inhibition, actives largely listed as inhibitors; 1,400 tested, 69% active; AID 1347051; calls by dose curve; note: % is set by controls: 0 for no effect and ±100 for the full control effect; nearly all actives have a fitted effect of over 70% in size
Active calls of the source: *; i = inactive; ? = inconclusive; / = no result given; [ ] = another dose, or the depositor's remark. Unless noted, calls come from the whole dose curve; as a rule, active = well fitted curve in the direction sought with a large enough effect; inconclusive = small, poorly fitted or top-dose-only effect, or another doubt; inactive = no such curve, though single readings can be large; an effect the other way counts as inactive or inconclusive. Potency is the fitted concentration of half-maximal effect.

SMILES	NPR1 antag	HEK cytotox	FLuc inh	GPT2 inhibitor	NIH3T3 tox	NPR1 antag cnf	Npr2 selectivity	FLuc inh counter	GloSensor cGMP
CCN1CCN(C(=O)c2ccc3nnc(-c4ccccc4OC)n3c2)CC1	/	0%	/	i	-15%	/	/	/	/
Cc1noc(-c2nc(-c3cccc(C(F)(F)F)c3)no2)n1	-1%	2%	i	2%	i	/	/	/	/
COc1nccc(N2CCC(CC(=O)N(C)CCCc3c(C)nn(C)c3C)CC2)n1	11µM*	?	i	-7%	?	22µM*	?	1%	19µM*
CS(=O)(=O)c1ccc(CN2CC[C@@H](c3ccc4ccccc4c3)[C@H](O)C2)cc1	?	40µM*	i	i	?	?	?	4%	24µM*
O=C(NCc1cccc(F)c1)c1nc2c(o1)CCN(Cc1cc(F)ccc1F)CC2	?	?	i	3%[88.5 µM]	50µM*	40µM*	?	0%[86.2 µM]	40µM*
CCOC(=O)[C@H]1[C@@H](O)C(=O)N(Cc2ccccc2)C12CCN(C(=O)CC)CC2	/	-9%	/	/	?	/	/	/	/
COc1ccc(CN2CC3(CCN(C(=O)c4cn[nH]c4-c4ccc(F)cc4)CC3)C2=O)cc1	11µM*	28µM*	i	i	?	14µM*	19µM*	-4%	12µM*
CC(=O)N1CCN(C(=O)c2ccc3nc(-c4ccccn4)oc3c2)CC1	/	i	/	i	-11%	/	/	/	/
COc1ccccc1N1CCN([C@H]2[C@@H]3OC[C@@H](O3)[C@@H](NCc3ccc(F)cc3)[C@@H]2O)CC1	1%	-16%	i	-7%	-2%	/	/	/	/
O=C(c1ccccc1)N1Cc2[nH]cnc2C[C@H]1c1nc(-c2ccncc2)no1	1%[70.6 µM]	-17%[172 µM]	i	i	-27%[174 µM]	/	/	/	/
CCOc1ccccc1C(=O)N1CCc2[nH]nc(-c3ccc(F)c(F)c3)c2C1	?	?	i	?	?	?	?	2%	?
CCc1ccc(CN2CCCC23Cc2ccccc2CNC3=O)s1 (centres undefined)	/	?	/	i	?	-21%	-5%	4%	0%
O=C(NCc1ccc(Cl)cc1)c1ccc2nnc(C3CC3)n2c1	/	?	/	i	?	/	/	/	/
Cc1cccc(-c2ncc(CN(CCN3CCOCC3)Cc3ccco3)cn2)c1	5%	?	i	-2%	-23%	/	/	/	/
Cc1cccc(CC(=O)N2CCCN(c3cc(-c4ccc(Br)cc4)[nH]n3)CC2)c1	?	?	i	?	32µM*	?	24µM*	3%	24µM*
Cc1ccc(S(=O)(=O)N2CCC(n3cnnc3-c3ccccc3)CC2)c(C)c1	-29%	?	i	i	?	?	?	6%	-21%
O=C(c1cccc(Cl)c1)N1CCCC(n2cc(-c3nc(-c4ccccc4)no3)nn2)C1 (centres undefined)	16µM*	?	?	-5%	?	27µM*	27µM*	-29%	27µM*
COc1ccc(-c2cccc(C(=O)N3CCC(NC(=O)c4c(C)noc4C)CC3)c2)nn1	/	-17%	/	/	-26%	/	/	/	/
O=C(NCC1CC1)c1nc2c(o1)CCN(Cc1ccc(F)cc1F)CC2	25µM*	?	i	-1%[88.5 µM]	?	22µM*	22µM*	-1%[86.2 µM]	20µM*
O=C(O)c1ccc(CN2Cc3[nH]cnc3C[C@H]2c2nc(-c3ccc(F)cc3)no2)cc1	-1%[70.6 µM]	-22%[172 µM]	i	2%[88.5 µM]	-21%[138 µM]	/	/	/	/
COc1ccc(-c2cc(N3CCN(C(=O)Cc4ccc(F)cc4)CC3)n[nH]2)cc1	-2%	2%	i	i	-12%	/	/	/	/
Cc1ccc(C2NC(=O)N(CC(=O)Nc3ccc4c(c3)OCCO4)C3=C2C(=O)OC3)cc1 (centres undefined)	-9%	?	i	1%	-18%	/	/	/	/
N#Cc1cccnc1N1CCC(NC(=O)c2ccc3nccn3c2)CC1	11µM*	?	i	-4%	-63%	22µM*	24µM*	2%	19µM*
O=C(CNC(=O)c1ccc(-c2cccc(C(F)(F)F)c2)cc1)NC1CCCC1	/	?	/	-8%	?	/	/	/	/
Fc1ccc(-c2noc([C@@H]3CCCN3Cc3ccc(C(F)(F)F)cc3)n2)nc1	4%[70.6 µM]	-19%[172 µM]	i	i	-2%[138 µM]	/	/	/	/
SMILES	NPR1 antag	HEK cytotox	FLuc inh	GPT2 inhibitor	NIH3T3 tox	NPR1 antag cnf	Npr2 selectivity	FLuc inh counter	GloSensor cGMP
O=C(Cc1ccc(Br)cc1)N1CCCN(c2cc(-c3ccc(F)cc3)[nH]n2)CC1	?	?	i	?	?	?	?	2%	27µM*
COc1cccc(CN2CCC(Oc3ccccc3-c3nc(-c4ccncc4)no3)C2)c1 (centres undefined)	?	?	i	1%	25µM*	?	?	?	0%
COC(=O)N1CCN(CCn2nc3n(c2=O)CCCC3)CC1	/	0%[172 µM]	/	/	-16%[138 µM]	/	/	/	/
O=C1[C@@H]2C[C@@H](CN2Cc2ccc(F)cc2)Oc2ccccc2N1CC1CC1	-5%[70.6 µM]	?	i	-22%[88.5 µM]	?	/	/	/	/
COc1ccc(NC(=O)Cc2c[nH]c3ncc(-c4ccccc4C)cc23)cc1	35µM*	79µM*	i	-8%[88.5 µM]	?	25µM*	18µM*	-8%[86.2 µM]	31µM*
Cc1cc(C)cc(-c2ccc(CN3CCCC3C(=O)N3CCCCC3)cc2)c1 (centres undefined)	/	?	/	i	?	/	/	/	/
